In the library only some 11% were active in any assay of this set; here they are far more common.
HEK293 tox: Cytotoxic Profiling in HEK 293 Cell Line of Diverse Libraries Using Quantitative High-Throughput Screening | HEK 293 viability, ATP luminescence (CellTiter-Glo), 48-72 h | Potency, µM (top dose mostly 115 µM), for the others: at the highest dose activity change, negative = cytotoxicity, hits mostly inhibitors | actives 6.6% (n = 94,000) | AID 1345083, 2018; further: nearly all actives have a fitted effect of over 60% in size
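250 HEK 293 cells/well; compound by pintool; incubated 48 or 72 hr at 37 degree Celsius; CellTiter-Glo added, 10 min RT, luminescence imaged.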
hNpr1 antagonist: Natriuretic polypeptide receptor (hNpr1) antagonism - Primary qHTS. Atrial natriuretic peptide receptor 1 (Homo sapiens), P16066. HEK293 hNpr1 GloSensor cGMP, ANP-stimulated luminescence. Potency, µM (highest dose often 46.3 µM), for the others: top-dose activity change, negative = inhibition, actives largely listed as inhibitors. actives 1.6% (n = 76,000); calls by dose curve; further: nearly all actives have a fitted effect of over 60% in size
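Compound pre-incubated 30 min at room temperature on GloSensor-loaded HEK293 cells stably carrying hNpr1 and the pGS-40F cGMP biosensor. Stimulation uses hNppA at 0.1 nM final; luminescence is taken at baseline and 20 min post-agonist.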
3T3 cytotox: Cytotoxic Profiling in NIH 3T3 Cell Line of Diverse Libraries Using Quantitative High-Throughput Screening; NIH 3T3 viability, CellTiter-Glo ATP luminescence, 48-72 h; Potency, µM (series often up to 96.7 µM), inactives show at the highest dose activity change, negative = cytotoxicity, hits mostly inhibitors; actives 4.3% (n = 94,000); further: nearly all actives have a fitted effect of over 55% in size
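Cytotoxicity was measured by CellTiter-Glo ATP luminescence after 48 or 72 h compound exposure at 37 °C. Mouse NIH 3T3 fibroblasts were seeded at 400 cells/well and dosed by 23 nL pin transfer.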
Luciferase inh: Firefly luciferase inhibition profiling of diverse chemical library using quantitative high-throughput screening. Luciferin 4-monooxygenase (Photinus pyralis), P08659. purified P. pyralis luciferase, luminescence, biochemical. Potency, µM (titrated, usually from 115 µM), actives largely listed as inhibitors. actives 2.5% (n = 76,000); further: nearly all actives have a fitted effect of over 65% in size
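Inhibitors were tested against purified firefly luciferase in a biochemical, low-substrate format (both substrates at 10uM) and luminescence measured with a CCD imager.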
An asterisk follows results filed as active; i = inactive; ? = inconclusive; . = not tested or not shown; [ ] = remark or other dose. Unless noted, the call rests on the fitted dose curve; in most records, active means well fitted curve in the direction sought with a large enough effect; inconclusive means small, poorly fitted or top-dose-only effect, or another doubt; inactive means no such curve, though single readings can be large; an effect the other way counts as inactive or inconclusive. On the % scale 0 is the no-effect control and ±100 the full control effect; potency means the concentration at half of the fitted maximal effect.

SMILES | HEK293 tox | hNpr1 antagonist | 3T3 cytotox | Luciferase inh
Cc1ccc(C)c(NC(=O)N2C[C@@H](F)C[C@H]2C(=O)N2CCCCC2)c1 | 11% | -1% | ? | i
O=S(=O)(c1cccc(C(F)(F)F)c1)N1CCN(c2ccc3nnc(-c4ccccc4)n3n2)CC1 | -11% | . | -33% | .
COc1ccc(CNC(=O)c2ccc(-c3ccc(N4CCSCC4)nc3)cc2)cc1OC | ? | 10µM* | ? | ?
CC(C)c1ccc(-c2nc(C3CC(=O)N(c4ccc(F)c(Cl)c4)C3)no2)cc1 (centres undefined) | ? | ? | ? | i
O=C(NC[C@H]1Cn2c(-c3ccc(F)cc3)cnc2CO1)c1ccc(Cl)cc1 | 89µM* | 18µM* | ? | ?
COCCn1c(=O)c(C(=O)NCCc2ccc(F)cc2)nc2cccnc21 | 0% | . | -17% | .
CCCc1cc(N2CCC(NCCOC(C)C)CC2)nc(C)n1 | -10% | 7% | -4% | i
O=C(Cc1ccccc1)N1CCC2(CC1)CC(c1cccc(C(F)(F)F)c1)=NO2 | 45µM* | . | ? | .
CN1C(=O)CS(=O)(=O)C12CCN(C(=O)COc1ccc(Cl)cc1)CC2 | -24% | -1% | ? | i
O=C(O)c1ccc(CN2CCOC[C@H]2c2ncc(-c3ccc(Cl)s3)[nH]2)cc1 | -9%[172 µM] | 2%[70.6 µM] | -4%[174 µM] | i
COc1ccc(CC(=O)N2CCc3cn(C)c4cccc(c34)C2)cc1 | ? | 4% | ? | i
Cc1ccc([S+](=O)([O-])NCCNC(=O)c2ccc(-c3cccc(C(F)(F)F)c3)cc2)cc1 | -27% | . | -22% | .
Cc1ncsc1C(=O)N1CC(COc2ccccc2)C2(C1)CN(c1ccccc1)C2 (centres undefined) | 100µM* | 1%[70.6 µM] | ? | i
Cn1cc(CN2CCC(C(O)c3cccnc3)CC2)c(-c2ccc(C3CCCCC3)cc2)n1 (centres undefined) | 79µM* | 6% | 79µM* | i
COc1ccc(CCC(=O)N2CC[C@@H]3COCCN(Cc4ccncc4)[C@@H]3C2)cc1 | -4% | -12% | ? | 40µM*
O=C(Nc1cccc(F)c1)N1Cc2[nH]cnc2C[C@H]1c1nc(-c2ccc(Cl)cc2)no1 | 79µM* | -15% | ? | 40µM*
COc1cccc(CN2Cc3cc(NC(=O)c4ccc([N+](=O)[O-])cc4)ccc3OC(C)C2=O)c1OC (centres undefined) | -29% | -3% | ? | i
CC(C)(C)c1cc(C(=O)N2CCCC2)nn2cccc12 | ? | . | 28µM* | .
CC(=O)Nc1ccc(CN2CC(Oc3ccc(F)c(C)c3)C2)cc1 | ? | -3%[70.6 µM] | ? | i
Cc1nn(-c2ccc(F)cc2)c(Oc2ccccc2F)c1CCC(=O)N1CCCC1 | 35µM* | -10% | 28µM* | i
CC(C)C(=O)Nc1cc(-c2ccccn2)nn1-c1ccccc1 | -22%[172 µM] | . | -30%[138 µM] | .
COc1ccccc1CC(=O)N1CCCc2ncc(C(=O)Nc3ccccc3C)cc21 | ? | -3%[70.6 µM] | -29%[138 µM] | i
Cc1noc(-c2cccc(OC3CN(C(=O)Nc4ccccc4)C3)c2)n1 | ? | -15% | ? | i
COc1cccc(CCC(=O)NCCn2ccn3nc(-c4cccc(OC)c4)cc3c2=O)c1 | ? | -24% | ? | 8.9µM*
CCN1c2cc(C(=O)Nc3ccccc3)ccc2C(=O)N2CCCCC21 (centres undefined) | ? | 0% | ? | ?
SMILES | HEK293 tox | hNpr1 antagonist | 3T3 cytotox | Luciferase inh
COCC1CN(C2CCC2)CC12CCN(C(=O)C1(c3ccccc3)CC1)CC2 (centres undefined) | 32µM* | -27% | ? | i
CC(C)NC(=O)c1cc(-c2ccc(S(C)(=O)=O)cc2)nc2c1cnn2C | -7% | . | -21% | .
CCOC(=O)c1ccc(NC(=O)N2Cc3[nH]cnc3C[C@H]2c2nc(-c3ccc4c(c3)OCO4)no2)cc1 | ? | -3% | 28µM* | 40µM*
Cc1ccc(F)cc1NC(=O)c1cc(-c2ccc[nH]2)n[nH]1 | ? | -7% | -29% | 40µM*
O=C(CNC(=O)c1cccc(-c2ccsc2)c1)NCc1ccccc1F | i | . | -10% | .
CCC(=O)N1CCN(c2nc3c(s2)CC(C(=O)Nc2ccc4c(c2)OCO4)CC3)CC1 (centres undefined) | 14µM* | 2% | ? | i
CCOc1cc(=O)n2c(c1C(=O)Nc1ccc(CC)cc1)CCCC2 | -22% | -2% | -17% | ?
Cc1c(Cl)cccc1NC(=O)c1cnc(-c2ccccc2)nc1-c1ccncc1 | ? | ? | 35µM* | i
O=C(Nc1ccnn1C1CCN(Cc2ccc(-c3ccccc3)cc2)CC1)C1CC1 | ? | ? | 35µM* | i
COc1ccc(CNC(=O)[C@@H]2Cc3c[nH]c4cccc(c34)[C@H](CC(C)C)N2)cc1 | 79µM* | -12%[70.6 µM] | 45µM* | i
O=[S+]([O-])(c1ccccc1)N1CC2(COCCN(Cc3ccc4c(c3)CCO4)C2)C1 | ? | -25%[70.6 µM] | -30%[138 µM] | i
O=C(CC1COCCN1)N1CCN(C/C=C/c2ccccc2)CC1 (centres undefined) | ? | 2% | -4% | i
Fc1ccc(-c2cnc3n2C[C@H](CNCC2CCCCC2)OC3)cc1 | ? | -15%[70.6 µM] | ? | i
O=C(c1ccccc1OCC1CCCN(Cc2cccc(O)c2)C1)N1CCCC1 (centres undefined) | 6% | 0% | i | i
O=C(Cc1cccc(Cl)c1)NC1CCCN(c2ccc3nnc(C4CC4)n3n2)C1 (centres undefined) | -14% | . | -25% | .
COc1ccccc1-c1cccc(CN2CCCC(C(=O)N3CCN(Cc4ccccc4)CC3)C2)c1 (centres undefined) | 40µM* | . | 35µM* | .
CCCC1CCCN1C(=O)c1coc(COc2ccc3ccc(OC)cc3c2)n1 (centres undefined) | ? | ? | ? | i
O=[S+]([O-])(Nc1ccccc1)c1ccc2c(c1)OCCN(Cc1ccncc1F)C2 | ? | ? | ? | i
CCN1CCN(C(=O)CC2CCCN(c3cnn(CC)c(=O)c3)C2)CC1 (centres undefined) | 9% | 9% | i | i
Cc1cccc(-n2nc(C)c(CCC(=O)N3CCSCC3)c2Oc2ccccc2)c1 | 45µM* | -25% | ? | i
CCCc1nnc(C[C@@H]2C[C@@H](C(C)C)[C@H](CN3CCN(CCO)CC3)C=C2C)o1 | ? | 5%[70.6 µM] | ? | i
CSCc1ccc(C(=O)N2CCCC(O)(CN3CCCC3)C2)o1 (centres undefined) | ? | 6% | -4% | i
Cc1ccc2c(C)c(C(=O)N(C)CCOc3ccccc3)oc2c1C | ? | 1% | -17% | 40µM*
